Test results from PMC5540273 (PLoS ONE, 2017).
pKd: −log10 of the molar value.

Legend:
CTK = tested on: T1, CTK
T1 construct: gene MATK

DCAMKL1 = tested on: T2, DCAMKL1
T2 construct: gene DCLK1

DCAMKL3 = tested on: T3, DCAMKL3
T3 construct: gene DCLK3

DLK = tested on: T4, DLK
T4 construct: gene MAP3K12
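Further: kd values determined as follow-up on hits from a single-replicate KINOMEscan panel screen.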

Cc1cccc(-c2nc(Nc3ccc4[nH]nnc4c3)c3ccccc3n2)n1 [GW867587]
pKd (CSNK2A1): 6.11

O=C(Nc1ccccc1)Nc1ccc(Oc2ccc3nccn3n2)cc1
pKd (CTK): < 5.00

COC(=O)c1cccc(NC(=O)NCCNc2ccnc(Nc3ccc(F)cc3)n2)c1 [GSK1379883]
pKd (DCAMKL1): < 5.00

C[C@@H]1CCN(C(=O)CO)C[C@@H]1N(C)c1ncnc2[nH]ccc12
pKd (DCAMKL3): 6.62

Clc1ccc(-c2cc(-c3c[nH]nc3-c3ccccn3)ccn2)cc1 [GW681251]
pKd (DLK): < 5.00

CSc1nn2c(=O)cc(N3CCOCC3)nc2n1Cc1cccc(Cl)c1Cl [GSK2347225]
pKd (DLK): < 5.00
